Holding throughout (settings): Compound concentration 20.0 uM
For assay [1], the target named is Tyrosine-protein kinase ABL1 (Homo sapiens) (UniProt P00519).
For assay [2], the target named is Bromodomain-containing protein 4 (Homo sapiens) (UniProt O60885).
The target in assay [3] is Cyclin-dependent kinase 2 (Homo sapiens) (UniProt P24941).
In assay [4] the target is Casein kinase I isoform delta (Homo sapiens) (UniProt P48730).
Assay [5] deals with Glycogen synthase kinase-3 beta (Homo sapiens) (UniProt P49841).
Chain of Glycogen synthase kinase-3 beta (Homo sapiens) (P49841 whole entry, looked up): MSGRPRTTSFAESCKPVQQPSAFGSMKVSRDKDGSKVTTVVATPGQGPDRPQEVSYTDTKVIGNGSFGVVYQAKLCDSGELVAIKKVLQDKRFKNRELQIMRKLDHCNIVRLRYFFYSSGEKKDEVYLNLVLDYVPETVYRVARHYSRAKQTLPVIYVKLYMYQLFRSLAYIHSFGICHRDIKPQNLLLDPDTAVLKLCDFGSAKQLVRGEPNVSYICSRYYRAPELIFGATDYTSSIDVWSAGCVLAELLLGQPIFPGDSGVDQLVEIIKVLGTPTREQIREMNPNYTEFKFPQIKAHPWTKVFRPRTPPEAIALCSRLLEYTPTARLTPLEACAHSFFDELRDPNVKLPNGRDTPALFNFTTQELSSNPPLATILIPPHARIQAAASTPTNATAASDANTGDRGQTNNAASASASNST
For assay [6], the target named is Mitogen-activated protein kinase 1 (Homo sapiens) (UniProt P28482).
Chain of Mitogen-activated protein kinase 1 (Homo sapiens) (P28482 whole entry): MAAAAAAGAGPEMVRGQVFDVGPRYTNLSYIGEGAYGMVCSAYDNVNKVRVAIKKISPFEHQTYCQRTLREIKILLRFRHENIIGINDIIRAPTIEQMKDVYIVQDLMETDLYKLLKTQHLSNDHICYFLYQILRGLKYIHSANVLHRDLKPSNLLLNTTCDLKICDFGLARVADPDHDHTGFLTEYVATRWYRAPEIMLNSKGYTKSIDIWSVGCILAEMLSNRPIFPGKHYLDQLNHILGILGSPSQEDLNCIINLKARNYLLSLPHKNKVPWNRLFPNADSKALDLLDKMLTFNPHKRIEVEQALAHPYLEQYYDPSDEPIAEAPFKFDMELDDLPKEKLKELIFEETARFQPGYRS
Assay [7] concerns the target T1, Aurora kinase A (Homo sapiens) (UniProt O14965).
T1 sequence (whole entry): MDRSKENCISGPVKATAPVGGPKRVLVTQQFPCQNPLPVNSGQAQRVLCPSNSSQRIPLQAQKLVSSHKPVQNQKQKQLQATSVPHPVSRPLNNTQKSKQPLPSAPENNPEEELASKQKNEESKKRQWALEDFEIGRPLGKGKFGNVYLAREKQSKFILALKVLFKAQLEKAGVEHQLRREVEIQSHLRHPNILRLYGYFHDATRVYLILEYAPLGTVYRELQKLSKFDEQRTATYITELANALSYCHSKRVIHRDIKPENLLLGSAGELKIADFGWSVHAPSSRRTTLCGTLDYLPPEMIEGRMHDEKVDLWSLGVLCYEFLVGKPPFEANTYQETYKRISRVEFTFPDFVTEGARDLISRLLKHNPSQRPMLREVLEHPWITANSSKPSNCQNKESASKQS

The target in assay [8] is T2, Transcription intermediary factor 1-alpha (Homo sapiens) (UniProt O15164).
T2 sequence (whole entry): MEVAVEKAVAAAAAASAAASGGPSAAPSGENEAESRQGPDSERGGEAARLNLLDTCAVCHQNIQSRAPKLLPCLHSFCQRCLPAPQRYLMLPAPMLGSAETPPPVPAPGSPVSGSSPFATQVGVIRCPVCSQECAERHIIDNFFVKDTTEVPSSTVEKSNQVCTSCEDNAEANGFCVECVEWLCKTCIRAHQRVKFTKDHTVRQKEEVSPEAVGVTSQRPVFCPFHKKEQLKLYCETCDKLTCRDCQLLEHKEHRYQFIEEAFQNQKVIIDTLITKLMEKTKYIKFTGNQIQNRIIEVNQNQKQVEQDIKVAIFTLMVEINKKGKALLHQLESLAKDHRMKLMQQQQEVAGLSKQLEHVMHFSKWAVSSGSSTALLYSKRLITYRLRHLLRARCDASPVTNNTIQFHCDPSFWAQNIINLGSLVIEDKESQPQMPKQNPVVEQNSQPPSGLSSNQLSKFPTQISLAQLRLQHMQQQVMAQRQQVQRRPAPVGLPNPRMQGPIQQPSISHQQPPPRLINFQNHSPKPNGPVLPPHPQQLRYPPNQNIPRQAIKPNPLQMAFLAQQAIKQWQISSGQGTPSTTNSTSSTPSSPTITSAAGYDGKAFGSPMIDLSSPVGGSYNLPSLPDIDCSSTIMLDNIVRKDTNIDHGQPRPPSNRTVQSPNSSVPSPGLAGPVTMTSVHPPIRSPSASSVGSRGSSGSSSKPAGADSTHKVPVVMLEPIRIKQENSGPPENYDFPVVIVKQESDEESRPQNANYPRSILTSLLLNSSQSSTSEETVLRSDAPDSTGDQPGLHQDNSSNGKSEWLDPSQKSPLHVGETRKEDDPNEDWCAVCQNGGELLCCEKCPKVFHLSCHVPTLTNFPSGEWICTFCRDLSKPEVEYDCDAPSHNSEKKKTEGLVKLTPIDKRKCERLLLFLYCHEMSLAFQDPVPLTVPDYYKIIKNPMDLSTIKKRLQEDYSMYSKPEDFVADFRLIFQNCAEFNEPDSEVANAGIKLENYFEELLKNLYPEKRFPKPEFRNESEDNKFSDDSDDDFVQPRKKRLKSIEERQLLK

Structures are written as SMILES.

Chain of Tyrosine-protein kinase ABL1 (Homo sapiens) (P00519 whole entry): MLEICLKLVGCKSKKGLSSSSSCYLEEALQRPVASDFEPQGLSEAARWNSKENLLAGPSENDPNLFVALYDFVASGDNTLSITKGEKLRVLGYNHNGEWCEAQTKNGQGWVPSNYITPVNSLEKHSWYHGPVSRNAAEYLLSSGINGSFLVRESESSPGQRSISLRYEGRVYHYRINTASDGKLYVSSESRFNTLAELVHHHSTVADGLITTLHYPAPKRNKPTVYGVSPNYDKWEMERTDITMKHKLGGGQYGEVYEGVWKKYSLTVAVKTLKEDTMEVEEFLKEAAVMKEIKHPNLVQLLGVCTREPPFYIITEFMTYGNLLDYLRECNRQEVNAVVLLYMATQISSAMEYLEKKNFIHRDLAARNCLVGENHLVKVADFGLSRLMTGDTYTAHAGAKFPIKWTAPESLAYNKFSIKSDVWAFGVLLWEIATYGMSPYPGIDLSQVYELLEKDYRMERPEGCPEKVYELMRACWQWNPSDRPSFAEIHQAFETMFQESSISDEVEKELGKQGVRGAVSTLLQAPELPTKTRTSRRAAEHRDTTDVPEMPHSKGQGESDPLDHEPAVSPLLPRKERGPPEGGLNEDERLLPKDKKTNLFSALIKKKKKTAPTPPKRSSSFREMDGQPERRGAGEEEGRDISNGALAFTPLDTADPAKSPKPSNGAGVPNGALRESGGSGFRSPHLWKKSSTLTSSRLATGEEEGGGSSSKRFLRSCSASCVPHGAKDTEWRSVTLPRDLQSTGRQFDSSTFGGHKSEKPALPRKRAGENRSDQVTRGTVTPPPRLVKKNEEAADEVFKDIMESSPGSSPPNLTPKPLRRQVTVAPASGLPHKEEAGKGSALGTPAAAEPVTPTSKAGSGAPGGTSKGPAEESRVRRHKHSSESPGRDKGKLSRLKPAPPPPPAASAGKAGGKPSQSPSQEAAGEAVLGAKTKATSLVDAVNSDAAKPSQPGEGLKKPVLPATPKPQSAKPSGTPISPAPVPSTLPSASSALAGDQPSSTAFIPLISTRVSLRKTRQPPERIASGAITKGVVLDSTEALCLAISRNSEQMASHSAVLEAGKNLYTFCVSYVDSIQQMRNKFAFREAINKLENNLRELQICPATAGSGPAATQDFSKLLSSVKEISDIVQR
Chain of Casein kinase I isoform delta (Homo sapiens) (P48730 whole entry, looked up, canonical isoform): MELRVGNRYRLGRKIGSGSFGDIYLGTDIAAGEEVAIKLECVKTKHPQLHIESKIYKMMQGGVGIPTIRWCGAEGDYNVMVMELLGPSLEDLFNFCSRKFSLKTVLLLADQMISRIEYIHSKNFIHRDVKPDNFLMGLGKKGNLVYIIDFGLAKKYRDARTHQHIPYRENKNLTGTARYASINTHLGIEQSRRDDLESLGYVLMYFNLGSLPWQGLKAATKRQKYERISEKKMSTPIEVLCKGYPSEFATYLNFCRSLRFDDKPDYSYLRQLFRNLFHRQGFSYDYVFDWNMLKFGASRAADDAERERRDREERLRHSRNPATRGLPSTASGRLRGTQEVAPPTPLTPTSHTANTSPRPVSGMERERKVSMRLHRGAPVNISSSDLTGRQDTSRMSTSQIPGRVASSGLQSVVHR

As usually defined, the ΔTm is the change in melting temperature against a reference sample. As to `COc1cc2c(NC3CCN(C4CCCCC4)CC3)nc(N3CCCN(C(C)C)CC3)nc2cc1OCCCN1CCCCC1`, the ΔTm in assay [1] was 0.29 °C; in assay [2], -1.02 °C; in assay [3] it was 0.48 °C; in assay [4] it was 0.1 °C; in assay [5] it was 0.08 °C; in assay [6], -0.69 °C. Besides, the ΔTm in assay [7] turned out to be 0.32 °C; in assay [8] it was 0.36 °C.

Take `O=C(O)c1cccc(-c2ccc(-c3cn(C(=O)N4CCCCC4Cc4ccccc4)nn3)cc2)c1` (stereo unspecified): the ΔTm was -0.1 °C in assay [1]; -2.23 °C in assay [2]; -0.87 °C in assay [3]; -4.82 °C in assay [4]; -4.03 °C in assay [5]; 0.56 °C in assay [6]. Moreover, the shift in melting temperature (ΔTm) in assay [7] is -3.62 °C; in assay [8] it was -0.34 °C.

Consider `O=C(NO)c1ccc(CN(c2cnccn2)c2cnccn2)cc1`, for which the thermal shift (ΔTm) in assay [1] was 0.4 °C; in assay [2], -1.6 °C; in assay [3], -0.02 °C; in assay [4], 0.05 °C; in assay [5], -1.38 °C; in assay [6], -0.44 °C. Moreover, the figures for the ΔTm in assay [7] and in assay [8] were -0.32 °C and -1.38 °C, respectively.

`COc1cc(C(=O)N2C[C@H](N)CC[C@@H]2C)cc2nc(-c3cc4cccnc4n3CC3CC3)n(C)c12`: the ΔTm in assay [1] was 0.14 °C; in assay [2], 0.61 °C; in assay [3] it was 0.15 °C; in assay [4], -0.38 °C; in assay [5], -1.31 °C; in assay [6], -0.7 °C. In addition, the ΔTm is -1.15 °C in assay [7] and 0.53 °C in assay [8].

On to `Nc1ncnc2c1ncn2[C@@H]1O[C@H](C[C@@H](N)CC[C@H](N)C(=O)O)[C@@H](O)[C@H]1O`, for which the ΔTm was 0.31 °C in assay [1]; -2.03 °C in assay [2]; -0.94 °C in assay [3]; 0.18 °C in assay [4]; -1.05 °C in assay [5]; -1.35 °C in assay [6]. Besides, the ΔTm in assay [7] was -1.45 °C; in assay [8], -0.73 °C.

Regarding `NC(=O)[C@H]1CCCCc2c1[nH]c1ccc(Cl)cc21`, the ΔTm in assay [1] is 1.15 °C; in assay [2], -1.22 °C; in assay [3], 0.22 °C; in assay [4] it was 0.38 °C; in assay [5], 0.6 °C; in assay [6], -0.5 °C. In addition, the ΔTm in assay [7] is 1.7 °C; in assay [8], 0.16 °C.

Turning to `C[C@]12CCCN1CC1=NNC(=O)c3cc(F)cc4[nH]c2c1c34`, the ΔTm in assay [1] came out at 0.67 °C; in assay [2], 2.16 °C; in assay [3] it was 2.04 °C; in assay [4], 1.06 °C; in assay [5], 8.59 °C; in assay [6], 0.1 °C. Moreover, the thermal shift (ΔTm) is 1.26 °C in assay [7] and 0 °C in assay [8].

As to `CN(C)CC(c1ccc(O)cc1)C1(O)CCCCC1` (stereo unspecified), the ΔTm in assay [1] is 0.19 °C; in assay [2], -2.16 °C; in assay [3], 0.04 °C; in assay [4] it was -0.35 °C; in assay [5], -1.41 °C; in assay [6], 0.1 °C. The results for the ΔTm in assay [7] and in assay [8] were -1.27 °C and 0.3 °C, respectively.

As to `CCn1c(=O)c(C)cn(Cc2nnc(-c3ccc(F)c(OC)c3F)s2)c1=O`, the ΔTm in assay [1] is 0.22 °C; in assay [2] it was -0.83 °C; in assay [3] it was 0.23 °C; in assay [4], 0.22 °C; in assay [5], 0 °C; in assay [6], -4.56 °C. Moreover, the ΔTm in assay [7] is -2.75 °C; in assay [8], -0.83 °C.

As for `CCCNC(=O)[C@H]1O[C@@H]1C(=O)N[C@H](C(=O)N1CCC[C@H]1C(=O)O)[C@@H](C)CC`, the thermal shift (ΔTm) is 0.43 °C in assay [1]; -1.16 °C in assay [2]; -0.18 °C in assay [3]; -0.02 °C in assay [4]; 0.22 °C in assay [5]; -0.39 °C in assay [6]. The ΔTm in assay [7] is -1.17 °C; in assay [8], -0.81 °C.

Consider `CN(C)Cc1ccc(-c2nc3cccc4c3n2CCNC4=O)cc1`, for which the shift in melting temperature (ΔTm) in assay [1] was 0.45 °C; in assay [2] it was 0.14 °C; in assay [3], 0.42 °C; in assay [4] it was -0.01 °C; in assay [5], 1.99 °C; in assay [6], 0.01 °C. Moreover, the thermal shift (ΔTm) was -0.64 °C in assay [7] and 0.79 °C in assay [8].

Take `CCN(CCN(C)C)C(=O)CNCc1cc(C(N)=O)ccn1`: the ΔTm was 0.33 °C in assay [1]; -1.29 °C in assay [2]; 0.23 °C in assay [3]; -0.08 °C in assay [4]; 0.25 °C in assay [5]; -0.01 °C in assay [6]. Besides, the ΔTm is -1.34 °C in assay [7] and -0.57 °C in assay [8].

Regarding `Cc1nnn(C)c1-c1cnc2c3cc4cnn(C)c4cc3n([C@H](c3ccccc3)C3CCOCC3)c2c1`, the ΔTm was 0.34 °C in assay [1]; 22.9 °C in assay [2]; -0.73 °C in assay [3]; 0.09 °C in assay [4]; -1.29 °C in assay [5]; 0.17 °C in assay [6]. The thermal shift (ΔTm) in assay [7] was -2.95 °C; in assay [8] it was 0.06 °C.

Turning to `CC(C)C(=O)SCCCCCCC(=O)Nc1nc(-c2ccccc2)cs1`, the thermal shift (ΔTm) in assay [1] is 0.63 °C; in assay [2], -1.46 °C; in assay [3] it was 0.18 °C; in assay [4] it was 0.04 °C; in assay [5], 1.11 °C; in assay [6] it was -0.16 °C. Further, the thermal shift (ΔTm) in assay [7] was -0.57 °C; in assay [8] it was -0.48 °C.

Regarding `Cc1nc(-c2cnc(NC(C)C)n(C)c2=O)ccc1Oc1ccnc(-c2cnn(C)c2)c1`, the shift in melting temperature (ΔTm) in assay [1] is 13.3 °C; in assay [2], -1.75 °C; in assay [3], 0.63 °C; in assay [4], 0.37 °C; in assay [5], -0.22 °C; in assay [6] it was -0.25 °C. Moreover, the ΔTm in assay [7] was 0.8 °C; in assay [8], -1.36 °C.

For `CCCCCCNC(=O)n1cc(F)c(=O)[nH]c1=O`, the shift in melting temperature (ΔTm) in assay [1] was 0.09 °C; in assay [2] it was -1.76 °C; in assay [3] it was -0.24 °C; in assay [4], -0.3 °C; in assay [5], -0.82 °C; in assay [6], 0.03 °C. For the same compound, the ΔTm is -1.98 °C in assay [7] and 0.05 °C in assay [8].

Take `CCCCNc1cc(C(=O)O)cc(S(N)(=O)=O)c1Oc1ccccc1`: the ΔTm in assay [1] is 0.19 °C; in assay [2], -1.86 °C; in assay [3], -0.19 °C; in assay [4] it was 0.17 °C; in assay [5], -0.41 °C; in assay [6], 0.13 °C. The ΔTm was 0.14 °C in assay [7] and 0.82 °C in assay [8].

In the case of `CC#CCn1c(N2CCC[C@@H](N)C2)nc2c1c(=O)n(Cc1nc(C)c3ccccc3n1)c(=O)n2C`, the shift in melting temperature (ΔTm) is -0.11 °C in assay [1]; 0.18 °C in assay [2]; -0.01 °C in assay [3]; -0.33 °C in assay [4]; -0.82 °C in assay [5]; 0.06 °C in assay [6]. Moreover, the ΔTm in assay [7] is -0.13 °C; in assay [8], -0.79 °C.

Turning to `O=C(O)C1CCCN(CCC=C(c2ccccc2)c2ccccc2)C1` (stereo unspecified), the thermal shift (ΔTm) in assay [1] is 0.13 °C; in assay [2] it was -2.59 °C; in assay [3] it was 0 °C; in assay [4], -0.19 °C; in assay [5], -0.66 °C; in assay [6], 0.13 °C. The ΔTm in assay [7] was -2.34 °C; in assay [8] it was -1.2 °C.

`C[C@@H]1CCC[C@H](C)N1NC(=O)c1ccc(Cl)c(S(N)(=O)=O)c1`: the ΔTm in assay [1] is 0.07 °C; in assay [2], -0.69 °C; in assay [3], 0.04 °C; in assay [4] it was -0.23 °C; in assay [5], -0.93 °C; in assay [6] it was 0.04 °C. The ΔTm in assay [7] was -1.59 °C; in assay [8], 0.4 °C.

Take `Nc1cc(F)ccc1NC(=O)c1ccc(CNC(=O)/C=C/c2cccnc2)cc1`: the ΔTm was 0.72 °C in assay [1]; -1.97 °C in assay [2]; -0.55 °C in assay [3]; 0.17 °C in assay [4]; -1.09 °C in assay [5]; -3.81 °C in assay [6]. The ΔTm in assay [7] is -0.25 °C; in assay [8], -1.2 °C.

In the case of `Cc1ccc2c(c1)nc(/C=C/c1cccc3cccnc13)n2-c1cccc(OCCCN2CCN(C)CC2)c1`, the ΔTm was 0.62 °C in assay [1]; -5.41 °C in assay [2]; -0.28 °C in assay [3]; -0.14 °C in assay [4]; -0.72 °C in assay [5]; 0.14 °C in assay [6]. Besides, the ΔTm in assay [7] is -2.49 °C; in assay [8] it was 1.41 °C.

The record behind these values is ChEMBL document CHEMBL5724796, “Tm Shift (DSF) assay results for EUbOPEN Chemogenomics Library” (2024).
